PubChem BioAssay

The molecules below were run against Torsin-1A (Homo sapiens) (UniProt O14656) (assay: small-molecule binders of mutant TOR1A in lysate, primary screen, cell lysate, small-molecule microarray, COS7 lysate, 635/667 nm fluorescence (AID 1150;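 further: score pools 667 nm emission and signal to noise measuring lysate protein binding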)). Conditions: COS7 hTOR1A mutant lysate, 635 nm fluorescence, higher = more signal.
Sequence of Torsin-1A (Homo sapiens) (O14656 whole entry, looked up): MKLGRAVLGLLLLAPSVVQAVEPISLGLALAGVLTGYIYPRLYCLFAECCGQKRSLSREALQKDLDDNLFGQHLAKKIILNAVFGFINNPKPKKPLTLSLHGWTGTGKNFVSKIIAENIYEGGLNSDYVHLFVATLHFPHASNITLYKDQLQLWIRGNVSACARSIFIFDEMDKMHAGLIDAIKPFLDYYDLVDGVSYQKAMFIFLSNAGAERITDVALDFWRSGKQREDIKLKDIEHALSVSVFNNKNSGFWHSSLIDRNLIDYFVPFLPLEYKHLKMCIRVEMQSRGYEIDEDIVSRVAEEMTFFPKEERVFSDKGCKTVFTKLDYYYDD
`COC(=O)[C@@]1(Cc2ccc(F)cc2)[C@H]2c3cc(C(=O)N(C)C)n(CCN4CCOCC4)c3C[C@H]2CN1C(=O)c1ccccc1` showed a composite z-score of 2.17. `CCCC[C@@H]1C[C@H]1[C@@H](NC(=O)c1ccc(C(F)(F)F)cc1)c1ccc(C(=O)OC)cc1` gave a composite z-score of 3.93. With `COC(=O)[C@@]1(Cc2ccccc2)[C@@H]2[C@@H](CC(=O)[C@H]2CC(=O)C(=O)N(C)C)CN1C(=O)c1ccccc1` the composite z-score was 0.417. `COC(=O)[C@@]1(Cc2ccc(OC)cc2)[C@H]2c3cc(C(=O)N4CCCC4)n(CCc4ccc(OC)c(Br)c4)c3C[C@H]2CN1C(=O)c1ccccc1` showed a composite z-score of 0.57. `O=C1NC(=O)C2C1C=CC(C(O)c1cccc(O)c1)N2Nc1ccc(Cl)cc1Cl` (stereo unspecified) gave a composite z-score of 0.25. Molecule `C=C(COC)C(=O)CC[C@@H](OC(C)=O)c1ccc(OCCO)cc1` has a composite z-score of -0.241.

These molecules were tested on Sonic hedgehog protein (Shh) (assay: small-molecule binders of Shh protein, primary screen, biochemical, small-molecule microarray, 635/667 nm fluorescence (AID 1151;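 further: Shh protein binding to compounds spotted on small-molecule microarray slides; score combines spot fluorescence intensity with signal-to-noise across triplicate slides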)). Conditions: small-molecule microarray binding, 635 nm fluorescence; higher = more signal.
`CCCCN1CC=CC23O[C@@H]4C=CCOC(=O)[C@@H]4[C@H]2C(=O)N(CCO)[C@@H]3C1=O` (stereo partly specified) showed a composite z-score of -0.858. `C=CC[C@@]12N=C(c3ccc(OCCCO)cc3)O[C@@H]1c1ccccc1N(Cc1ccccc1)C2=O` showed a composite z-score of 2.06. With `COCCOC(=O)N1C(=O)[C@@]2(c3cc(C#CCC(C(=O)OC)C(=O)OC)ccc31)[C@H](C(N)=O)[C@H]1C(=O)O[C@H](c3ccccc3)[C@H](c3ccccc3)N1[C@@H]2c1ccc(OCCO)cc1` the composite z-score was 1.07. With `CCOC(=O)C1=C(C(=O)OCC)N(S(=O)(=O)CC[Si](C)(C)C)[C@H](c2ccccc2)CC1` the composite z-score was -0.424. For `COC(=O)C1=CC(CCCO)=CC(c2ccc(CN3CCCC3)cc2)N(Cc2sc3ccccc3c2Cl)C=C1C(=O)OC` (stereo unspecified), the composite z-score was 0.836. Molecule `C=CCNC(=O)[C@@H]1[C@H]2C(=O)O[C@H](c3ccccc3)[C@H](c3ccccc3)N2[C@H](c2ccc(O)cc2)[C@@]12C(=O)Nc1ccc(C#CC3(O)CCCCCC3)cc12` has a composite z-score of 1.11. `NC(=O)NCC#Cc1ccc2c(c1)[C@]1(C(=O)N2)[C@H](C(=O)Nc2nc3ccccc3s2)[C@H]2C(=O)O[C@H](c3ccccc3)[C@H](c3ccccc3)N2[C@@H]1c1ccc(OCCO)cc1` gave a composite z-score of 0.287. Molecule `COCCOC(=O)N1C(=O)[C@@]2(c3cc(C#CC4(O)CCCCCC4)ccc31)[C@H](c1ccccc1OCCO)N1[C@H](c3ccccc3)[C@H](c3ccccc3)OC(=O)[C@H]1[C@@H]2C(=O)N1CCCCCCC1` has a composite z-score of 2.01. Work on `COCCOC(=O)N1C(=O)[C@@]2(c3cc(C#CCCO)ccc31)[C@H](C(=O)N1CCc3cc(OC)c(OC)cc3C1)[C@H]1C(=O)O[C@H](c3ccccc3)[C@H](c3ccccc3)N1[C@@H]2c1ccccc1OCCO` yielded a composite z-score of 1.69. Work on `[N-]=[N+]=NCc1ccccc1[C@H]1OC(c2ccc(OCCCO)cc2)=N[C@@]1(Cc1ccccc1)C(=O)N1CCOCC1` yielded a composite z-score of -0.346. In the case of `C=CCOC(=O)[C@H]1[C@@H]2C(=O)O[C@@H](c3ccccc3)[C@@H](c3ccccc3)N2[C@@H](c2ccc(OCCOC(=O)[C@@H]3C[C@@H]4C(=O)N[C@@H](CC(C)C)C(=O)N4[C@@H]3c3ccc(O)cc3)cc2)[C@]12C(=O)Nc1ccc(I)cc12`, the composite z-score is reported as 1.91. In the case of `COCCOC(=O)N1C(=O)[C@@]2(c3cc(C#CCC(C(=O)OC)C(=O)OC)ccc31)[C@H](C(=O)N1CCc3cc(OC)c(OC)cc3C1)[C@H]1C(=O)O[C@H](c3ccccc3)[C@H](c3ccccc3)N1[C@@H]2c1ccc(O)cc1`, the composite z-score is reported as 1.9. Molecule `O=C1c2ccccc2[C@@]2(Cc3ccccc3N(Cc3ccccc3)C2=O)[C@H](c2ccc(CO)cc2)N1Cc1ccccc1` has a composite z-score of -0.907. `CN(C)CCCC[C@@H]1NC(=O)[C@@H]2C[C@H](C(=O)NCCCCCCNC(=O)CS)[C@H](c3cccc(OCCO)c3)N2C1=O` was tested, and the composite z-score was 0.919. Work on `CCCC[C@H]1OB(O)C[C@H]2C1=C(COC)C[C@H]1C(=O)C=CC(=O)[C@H]12` yielded a composite z-score of 1.63. For `C=C(/C(=C/C[C@@H](OC(C)=O)c1ccccc1OCCO)c1cc(C(=O)OC)ccc1OC)C(C)C`, the composite z-score was 1.02. `C=C(CCCC)/C(=C/C[C@H](OC(C)=O)c1cccc(OCCO)c1)c1cc(C(=O)OC)ccc1OC` was tested, and the composite z-score was 0.454. `CN(C)CCCC[C@@H]1NC(=O)[C@@H]2C[C@H](C(=O)NCc3ccc(F)cc3)[C@H](c3ccc(O)cc3)N2C1=O` gave a composite z-score of 2.28. With `C=CCNC(=O)[C@@H]1[C@H]2C(=O)O[C@H](c3ccccc3)[C@H](c3ccccc3)N2[C@H](c2ccccc2OCCO)[C@@]12C(=O)N(C(=O)OCCOC)c1ccc(C#CCCO)cc12` the composite z-score was 1.06. Work on `C=CCC(OC(C)=O)[C@@H]1[C@@H](N(Cc2cc3ccccc3o2)C(=O)c2ccc(-c3ccccc3)cc2)c2cc(OCCCO)ccc2N1C(=O)c1ccc2ccccc2n1` (stereo partly specified) yielded a composite z-score of 0.135. `COc1ccc(C#Cc2ccc3c(c2)[C@]2(C(=O)N3)[C@H](C(=O)Nc3nc4ccccc4s3)[C@H]3C(=O)O[C@H](c4ccccc4)[C@H](c4ccccc4)N3[C@@H]2c2ccc(OCCO)cc2)cc1` was tested, and the composite z-score was 1.06. With `C=CCC(OC(C)=O)[C@@H]1[C@@H](N(Cc2cc3ccccc3o2)C(=O)Cc2ccc(OC)cc2)c2cc(OCCCO)ccc2N1C(=O)Cc1ccc(OC)cc1` (stereo partly specified) the composite z-score was 0.551. Work on `COCCOC(=O)N1C(=O)[C@@]2(c3cc(C#CC4(O)CCCCCC4)ccc31)[C@H](C(=O)NC[C@H](O)c1ccccc1)[C@H]1C(=O)O[C@H](c3ccccc3)[C@H](c3ccccc3)N1[C@@H]2c1ccc(O)cc1` yielded a composite z-score of 1.07. `Cc1c(NC(=O)/C(C#N)=C/c2ccc(Cl)cc2)c(=O)n(-c2ccccc2)n1C` was tested, and the composite z-score was -0.217. `CCCC=C(CCC)[C@@H](NS(=O)(=O)c1ccc(Cl)cc1)c1ccccc1` was tested, and the composite z-score was -1.12. `CN(C)CCCNC(=O)[C@@]1(Cc2ccccc2I)c2ccccc2C(=O)N(Cc2ccccc2)[C@H]1c1ccc(CO)cc1` gave a composite z-score of 1.41. `CCOC(=O)C[C@H]1[C@H](OC(=O)c2ccc(-c3ccccc3)cc2)[C@@H](NC(=O)c2ccc3ccccc3c2)c2cc(OCCCO)ccc2N1C(=O)c1ccccc1` gave a composite z-score of 0.27. In the case of `C=C(CCCC)C(=O)CC[C@H](OC(=O)c1cccnc1)c1ccc(CO)o1`, the composite z-score is reported as 1.6. `COc1ccc(C#Cc2ccc3c(c2)[C@]2(C(=O)N3)[C@H](c3ccc(OCCO)cc3)N3[C@H](c4ccccc4)[C@H](c4ccccc4)OC(=O)[C@H]3[C@@H]2C(=O)O)cc1` showed a composite z-score of 1.89. `COC(=O)[C@@]1(Cc2ccc(F)cc2)[C@H]2c3cc(C(=O)N(C)C)n(CCN4CCOCC4)c3C[C@H]2CN1C(=O)c1ccccc1` gave a composite z-score of -0.976. In the case of `CCCC[C@@H]1C[C@H]1[C@@H](NC(=O)c1ccc(C(F)(F)F)cc1)c1ccc(C(=O)OC)cc1`, the composite z-score is reported as 1.91. With `COC(=O)[C@@]1(Cc2ccccc2)[C@@H]2[C@@H](CC(=O)[C@H]2CC(=O)C(=O)N(C)C)CN1C(=O)c1ccccc1` the composite z-score was -0.829. Molecule `COC(=O)[C@@]1(Cc2ccc(OC)cc2)[C@H]2c3cc(C(=O)N4CCCC4)n(CCc4ccc(OC)c(Br)c4)c3C[C@H]2CN1C(=O)c1ccccc1` has a composite z-score of -0.908. Work on `O=C1NC(=O)C2C1C=CC(C(O)c1cccc(O)c1)N2Nc1ccc(Cl)cc1Cl` (stereo unspecified) yielded a composite z-score of -1.14. For `C=C(COC)C(=O)CC[C@@H](OC(C)=O)c1ccc(OCCO)cc1`, the composite z-score was 1.64.
